Source: PubChem BioAssay
HP1b chromo inh – HP1-beta chromodomain-methylated histone interaction inhibition | hit rate 0.56% among 390,000 | P83916 | Potency, µM (highest dose often 114 µM), for the others: top-dose activity change, negative = inhibition, most hits filed as inhibitors | AlphaScreen HP1-beta / biotin-H3K9me3 peptide binding; note: nearly all actives have a fitted effect of over 70% in size
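Compound inhibition of the preformed complex between 50 nM HP1-beta and 50 nM biotinylated H3K9me3 peptide was read by AlphaScreen. Buffer was PBS pH 7.4 with 0.01% Tween-20. Incubations ran 30 min at room temperature, with 10 ug/mL donor/acceptor beads.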
JMJD2A Tudor – blocks the human JMJD2A Tudor domain | AlphaScreen JMJD2A-Tudor / H3K4me3 peptide binding | hit rate 4.4% among 390,000 | O75164 | Potency, µM (top dose mostly 114 µM), inactives show at the top dose activity change, negative = inhibition, usual class: inhibitors; note: % is set by controls: 0 for no effect and ±100 for the full control effect; nearly all actives have a fitted effect of over 50% in size
PLK1 PBD block – PLK1 (human) polo-box domain binding inhibition; hit rate 2.8% among 360,000; AID 720504; Potency, µM, for inactives: max response, negative = inhibition, hits mostly inhibitors; P53350; Plk1 PBD binding of FITC phosphopeptide, fluorescence polarization; note: series mostly up to about 57 µM; % is set by controls: 0 for no effect and ±100 for the full control effect; nearly all actives have a fitted effect of over 65% in size
G9a inh – G9a (human) methyltransferase inhibition. Q96KQ7. G9a H3K9 monomethylation, AlphaScreen, 2 h. Potency, µM (highest dose often 102 µM), for inactives: at the highest dose activity, negative = inhibition, actives largely listed as inhibitors. hit rate 8.8% among 350,000; note: % is set by controls: 0 for no effect and ±100 for the full control effect; nearly all actives have a fitted effect of over 75% in size
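G9a (20 nM) preincubated 15 min RT with compounds, then 500 nM biotinylated H3K9 peptide and 20 uM SAM added; 2 h RT reaction. Monomethyl-H3K9 product detected by AlphaScreen with anti-H3K9me1 antibody, streptavidin donor and anti-rabbit IgG acceptor beads.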
Sfp inh – Sfp phosphopantetheinyl transferase inhibition; Potency, µM, for the others: largest response in the series, negative = inhibition, actives largely listed as inhibitors; Biochemical Sfp PPTase activity, qHTS; hit rate 3.5% among 310,000; Q9F4F7;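 note: the enzyme is Sfp with the accession as filed and its product quenches rhodamine fluorescence; 0% = enzyme reaction without inhibitor and -100% = no enzyme wells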
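Step 1, compound plus 15 nM Sfp-PPTase, 15 min, room temperature. Step 2, add rhodamine-CoA (5 uM) and BHQ-2-YbbR (12.5 uM). Step 3, read 525/598 nm fluorescence at 0 and 30 min.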
BAZ2B inh – blocks human BAZ2B; Q9UIF8; AlphaScreen BAZ2B-H3K14Ac peptide displacement; Potency, µM (titrated, usually from 114 µM), without a hit: top-dose activity change, negative = inhibition, hits mostly inhibitors; hit rate 4.4% among 360,000; note: % is set by controls: 0 for no effect and ±100 for the full control effect; nearly all actives have a fitted effect of over 60% in size
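In this displacement format the biotinylated H3(5-23) peptide acetylated at Lys14 serves as ligand at 50 nM, with BAZ2B at 50 nM in PBS pH 7.4 containing 0.01% Tween-20. Donor and acceptor beads are 10 ug/mL final.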
Active calls of the source: *; [ ] = remark or other dose. Most compounds without a hit are left out; they make up all but 12% or so of the library. Calls come from the whole dose curve; as a rule, active = well fitted curve in the direction sought with a large enough effect; inconclusive = small, poorly fitted or top-dose-only effect, or another doubt; inactive = no such curve, though single readings can be large; an effect the other way counts as inactive or inconclusive. Potency is the fitted concentration of half-maximal effect.

For O=C(COC(=O)c1cccs1)NCc1ccco1 the results were HP1b chromo inh 50µM*, JMJD2A Tudor 35µM*, PLK1 PBD block -20%, G9a inh inconclusive, Sfp inh -3% and BAZ2B inh 50µM*.
`Cc1cc(Br)ccc1OCCCCN1CCC(C)CC1` gave HP1b chromo inh inconclusive, JMJD2A Tudor 2.5µM*, PLK1 PBD block -8%, G9a inh 11µM*, Sfp inh -8% and BAZ2B inh inconclusive.
For Cc1cc(C)nc(SCC(=O)N2CCC(C(N)=O)CC2)n1 the results were HP1b chromo inh 38%, JMJD2A Tudor -8%, PLK1 PBD block 0%, G9a inh 11%[12.7 µM], Sfp inh 7% and BAZ2B inh -1%.
For O=C(CCCn1c(=O)oc2ccccc21)N1CCc2ccccc2C1 the results were HP1b chromo inh 37%, JMJD2A Tudor -3%, PLK1 PBD block -16%, G9a inh -28%, Sfp inh 3% and BAZ2B inh 0%.
`CCN(C(=O)C1CCC(CNS(=O)(=O)c2cccc3nsnc23)CC1)c1ccccc1` (stereo not given) gave HP1b chromo inh 0%, JMJD2A Tudor -29%, G9a inh -2%[59 µM] and BAZ2B inh inconclusive.
For Cc1ccc(C(=O)O)cc1NC(=O)CCc1ccccc1 the results were HP1b chromo inh -6%, JMJD2A Tudor inconclusive, PLK1 PBD block 17µM*, G9a inh 5%, Sfp inh 19% and BAZ2B inh -28%.
`COC1OC(COCc2ccccc2)C(N)C(OCc2ccccc2)C1OCc1ccccc1` (stereo not given) gave HP1b chromo inh 16%, JMJD2A Tudor -14% and PLK1 PBD block 0%.
For Cc1ccc(Nc2nc3ccccc3o2)cc1F the results were HP1b chromo inh -3%, JMJD2A Tudor 11µM*, PLK1 PBD block 3µM*, G9a inh 6%, Sfp inh 4% and BAZ2B inh 16%.
For COc1ccc2[nH]c(S(=O)Cc3ncc(C)c(OC)c3C)nc2c1 (stereo not given) the results were JMJD2A Tudor 50µM*, PLK1 PBD block -10%, G9a inh 16µM*, Sfp inh -24% and BAZ2B inh -29%.
For C=C(C)Cn1c(-c2ccncc2)n[nH]c1=S the results were HP1b chromo inh 8%, JMJD2A Tudor 50µM*, PLK1 PBD block -12%, G9a inh 14µM*, Sfp inh inconclusive and BAZ2B inh inconclusive.
Screening CCCNC(=O)CCSc1nc(-c2ccc3c(c2)OCO3)cc(C(F)(F)F)n1 returned HP1b chromo inh 30%, JMJD2A Tudor 0%, G9a inh -1%[59 µM] and BAZ2B inh 1%.
For CN1C(=O)NC(c2ccccc2)C2=C1CN(c1cccc(C(F)(F)F)c1)C2=O (stereo not given) the results were HP1b chromo inh 33%, JMJD2A Tudor -20%[57.1 µM], PLK1 PBD block inconclusive, G9a inh 50µM*, Sfp inh -9% and BAZ2B inh -3%.
`CCOC(=O)c1sc(NC(=O)C2c3ccccc3Oc3ccccc32)c(C(=O)OCC)c1C` gave HP1b chromo inh 25%, JMJD2A Tudor -17%, G9a inh -26%[59 µM] and BAZ2B inh -7%.
Screening COc1cccc(C(=O)Oc2ccc(/C=N/Nc3ccc(C(=O)O)cc3)cc2OC)c1 returned HP1b chromo inh -6%, JMJD2A Tudor inconclusive, PLK1 PBD block inconclusive, Sfp inh inconclusive and BAZ2B inh 50µM*.
Screening O=C(c1cccc(F)c1)N1CCC[C@@]2(CCN(c3ccccc3)C2)C1 returned G9a inh 6%[12.7 µM] and Sfp inh -9%.
CC1CC(N(C(=O)c2ccc(Cl)cc2)c2ccccc2)c2ccccc2N1C(=O)c1ccco1 (stereo not given) was read as HP1b chromo inh 8%, JMJD2A Tudor -33%, PLK1 PBD block -6%, G9a inh 45µM*, Sfp inh 2% and BAZ2B inh -34%.
